Bioassay records: PubChem BioAssay, National Center for Advancing Translational Sciences (NCATS)
Most compounds without a hit are left out; they make up all but 2.3% or so of the library.
Tau ThT inhib – qHTS for Inhibitors of Tau Fibril Formation, Thioflavin T Binding. Potency, µM (highest dose often 57.4 µM), usual class: inhibitors. recombinant tau K18 P301L, heparin-induced fibrillization, ThT fluorescence. actives 2.1% (n = 270,000). AID 1460, 2008; further: nearly all actives have a fitted effect of over 55% in size
Target sequence (P10636 561-689 P618L limits assumed): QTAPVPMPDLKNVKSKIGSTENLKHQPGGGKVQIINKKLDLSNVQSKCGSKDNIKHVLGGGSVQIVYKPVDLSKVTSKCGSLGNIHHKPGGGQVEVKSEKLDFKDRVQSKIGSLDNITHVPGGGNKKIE
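Recombinant human tau K18 fragment […] carrying P301L, 15 uM unlabeled plus 0.24 uM Alexa 594-labeled, was fibrillized with 20 uM heparin in 100 mM sodium acetate pH 7 for 6 hr at 37 C; 30 uM ThT fluorescence read after 1 hr.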
Coupling enz – qHTS Assay for Inhibitors of Fructose-1,6-bisphosphate Aldolase from Giardia Lamblia: Coupling assay counterscreen; activity change, negative = inhibition, % at 58.2 µM, hits read low; AID 2472, 2010; actives 0.67% (n = 290,000); coupling enzyme system counterscreen, AmpLite Red fluorescence; in the data active means activity change below about -30%
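Compounds tested against the coupling enzymes alone at 57.5 uM final; readout was AmpLite Red fluorescence (525/598 nm) after 20 min at RT.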
Tau fluor cs – Counterscreen qHTS for Inhibitors of Tau Fibril Formation, Fluorescence Polarization | Potency, µM (series often up to 57.7 µM) | actives 0.93% (n = 280,000) | AID 1463, 2008 | tau K18 P301L Alexa594 fluorescence, heparin fibrillization; further: nearly all actives have a fitted effect of over 55% in size
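Human tau K18 P301L (15 uM unlabeled, 0.24 uM Alexa 594-labeled) in 100 mM sodium acetate pH 7 with 20 uM heparin, 6 hr at 37 C. ThT 30 uM added, 1 hr ambient; Alexa 594 FP and total fluorescence read at 555/632 nm.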
Tau FP inhib – qHTS for Inhibitors of Tau Fibril Formation, Fluorescence Polarization. AID 1468, 2008. Potency, µM (doses to about 57.7 µM), most hits filed as inhibitors. K18 P301L tau heparin fibrillization, Alexa594 FP, 6 h. actives 0.39% (n = 280,000). Microtubule-associated protein tau (Homo sapiens), P10636; further: nearly all actives have a fitted effect of over 55% in size
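Steps: dispense K18 P301L tau (15 uM plus 0.24 uM Alexa 594 tracer, final) in pH 7 sodium acetate; add compound; add heparin (20 uM final); incubate 6 hr, 37 C; add ThT (30 uM final); after 1 hr ambient, read FP.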
USP1 inh – Inhibitors of USP1/UAF1: Primary Screen; Ubiquitin carboxyl-terminal hydrolase 1 (Homo sapiens), O94782; recombinant USP1/UAF1, Ub-Rhodamine cleavage fluorescence; Potency, µM (doses to about 57.1 µM), usual class: inhibitors; actives 0.23% (n = 390,000); AID 743255, 2014; further: nearly all actives have a fitted effect of over 60% in size
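High-throughput fluorogenic screen: 1nM USP1/UAF1 complex, Ub-Rho substrate 150nM final, 50mM HEPES pH 7.8 with 0.5mM EDTA, 0.1 mg/ml BSA, 1mM TCEP and 0.01% Tween-20.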
Hits are given with their value; 0 = inactive; ? = inconclusive; - = not tested or not shown; [ ] = another dose, or the depositor's remark. Unless noted, the call rests on the fitted dose curve; in most records, active means well fitted curve in the direction sought with a large enough effect; inconclusive means small, poorly fitted or top-dose-only effect, or another doubt; inactive means no such curve, though single readings can be large; an effect the other way counts as inactive or inconclusive.

SMILES	Tau ThT inhib	Coupling enz	Tau fluor cs	Tau FP inhib	USP1 inh
O=[N+]([O-])c1ccc(Cl)c(S(=O)(=O)Nc2ccc3cn[nH]c3c2)c1	-	-	-	-	0
O=C(NN1C(=O)C2C(C1=O)C1C=CC2C12CC2)c1cccnc1 (stereo not drawn)	0	0	0	0	0
O=C(CSc1nc(-c2ccccc2)[nH]c1-c1ccc(F)cc1)NC1CCCC1	0	-	28.2µM[quencher]	0	0
COC(=O)c1c(NC(=O)C2SC(=NC3CCCCC3)C(C(N)=O)=C2N)sc2c1CCCC2 (stereo not drawn)	?	0	16µM[quencher]	?	0
O=C(NN1C(=O)C2C(C1=O)C1C=CC2C12CC2)c1ccncc1 (stereo not drawn)	10µM	0	?	?	0
COC(=O)c1ccc(Nc2nc(-c3ccc(C)cc3)nc3ccccc23)cc1	0	-	?	3.5µM	0
Cc1ccc(NS(=O)(=O)c2ccc3[nH]c4c(c3c2)CCCC4)cc1N(C)C	0	-	22µM[quencher]	0	?
COc1cccc(CNC(=O)CCNS(=O)(=O)c2ccc3c(c2)CCCC(=O)N3)c1	0	-	0	0	0
O=C(NNc1c2ccccc2nc2ccccc12)c1ccc(Cl)cc1	-	0	-	-	0
CC(=O)c1cccc(NC(=O)CCCN2C(=O)COc3ccc(C)cc32)c1	?	-	0	0	?
O=C(/C=C/c1ccco1)Nc1ccc(N2CCCC2)cc1	2.24µM	0	0	0	0
CCc1nn(CC(=O)N2CCN(c3cccc(C)c3C)CC2)c(=O)c2cc3occc3n12	0	-	0	0	0
Cc1nn(-c2ccccc2)c(N2CCCC2)c1/C=N/Nc1ccc(S(N)(=O)=O)cc1[N+](=O)[O-]	5µM	0	14µM[quencher]	0	0
Cc1ccc(NC(=O)Cn2nc(-c3ccccc3)nc(Cc3ccccc3)c2=O)cc1	0	-	0	0	?
COc1cc(/C=C2\SC(=Nc3ccc(Cl)c(C(=O)O)c3)NC2=O)c(Br)c(Br)c1O	-	0	-	-	18µM
CC[C@@]1(O)C(=O)OCc2c1cc1n(c2=O)Cc2cc3c(CN(C)C)c(O)ccc3nc2-1	?	0	0	0	25µM
COCCN1C(=O)Cc2c1nc(N)c1c(N)nc(N3CCN(c4ccc(F)cc4)CC3)c(C#N)c21	?	0	0	0	0
CCSc1ncc(/C=N/Nc2ccc(Cl)cc2)n1C	7.9µM	0	6.3µM[quencher]	0	0
COCCCNC(=O)c1sc2nc(C)c(C(=O)Nc3ccc(C)cc3C)c(-c3ccccc3Cl)c2c1N	0	-	0	0	0
Cc1ccc(N2NC(=O)/C(=C\c3cc4c(cc3[N+](=O)[O-])OCO4)C2=O)cc1C	14µM	0	?	?	0
CC(=O)c1ccc(N2CCN(S(=O)(=O)c3ccc4[nH]c5c(c4c3)CCCC5)CC2)cc1	0	-	?	0	0
COc1ccc(C(=O)/C=C/c2ccc(N3CCCCC3)c([N+](=O)[O-])c2)c(OC)c1	4µM	0	?	0	0
Cc1ccc(NC(=O)Cc2ccc(Cl)c(Cl)c2)cc1S(=O)(=O)N(C)C	0	0	?	?	0
Cc1ccc(Cl)cc1N1CCN(S(=O)(=O)c2ccc3[nH]c4c(c3c2)CCCC4)CC1	0	-	?	0	0
O=S(=O)(Nc1cccc(Cl)c1)c1ccc2[nH]c3c(c2c1)CCCCCC3	0	-	8.91µM[quencher]	?	0
SMILES	Tau ThT inhib	Coupling enz	Tau fluor cs	Tau FP inhib	USP1 inh
CCOc1ccc(OCC)c(C2C(C#N)=C(N)N(c3cccnc3)C3=C2C(=O)CC(C)(C)C3)c1 (stereo not drawn)	?	-52	0	0	0
O=C(NCC(c1ccc2c(c1)OCO2)N1CCOCC1)c1c(F)cccc1F (stereo not drawn)	0	-	0	0	0
N#Cc1c(N(CCO)CCO)nc(N)c2c(N)nc3c(c12)CC(=O)N3Cc1cccs1	16µM	-31	?	?	?
O=C(N/N=C/c1ccc(O)cc1)c1ccc(NC(=O)c2ccccc2Br)cc1	0	0	?	0	0
CCOc1ccccc1CNS(=O)(=O)c1cc2c(cc1C)NC(=O)CO2	0	-	0	0	0
CC(=O)c1ccc(OC2C=CC(C#Cc3ccc(Br)cc3)OC2CO)cc1 (stereo not drawn)	0[11.5 µM]	0	0[11.6 µM]	0[11.6 µM]	-
CCc1ccc(Nc2ccc(C(=O)O)cc2[N+](=O)[O-])cc1	-	0	-	-	0
CCN(CC)C(=N)/C(C#N)=N/Nc1ccc(C)cc1	?	0	0	0	0
O=CN1CCc2c([nH]c3ccccc23)C1c1cccc2cccnc12 (stereo not drawn)	0	0	0	0	-
CCCC[C@]12Cc3cc(OC)c(OC)cc3C(O1)C1=C(O2)C(=O)c2ccccc2C1=O	-	-36.5	-	-	-
Cc1nc(N)sc1N=Nc1ccc(F)cc1	8.9µM	0	?	0	0
C[C@@H](NC(=O)/C(C#N)=C/c1ccc(O)c(O)c1)c1ccccc1	?	0	?	0	0
NC(=O)c1cc[n+](CC2=C(C(=O)O)N3C(=O)[C@@H](NC(=O)C(c4ccccc4)S(=O)(=O)[O-])[C@H]3SC2)cc1 (stereo partly drawn)	0	0	0	0	35µM
Nc1nnc(N)c2ccccc12	0	0	0	0	0
COc1ccc(Nc2ccc3cc(S(=O)(=O)N4CCCC4)ccc3n2)cc1Cl	?	-	2.82µM[quencher]	0	0
CCC(=O)C1=C(c2ccc(OC)c(OC)c2)N(C(=O)CC)n2c(nnc2-c2ccc(C)cc2)S1	0	-	0	0	0
Cc1nn(-c2ccccc2)c(OC(=O)c2ccc(F)cc2)c1S(=O)(=O)c1ccccc1	0	-	0	0	?
CCOc1cc([N+](=O)[O-])cc(/C=C2/NC(=O)N(Cc3ccccc3F)C2=O)c1O	14.1µM	0	?	0	?
Cc1cc(N)n2ncc(-c3ccccc3)c2n1	?	0	?	0	0
COc1ccccc1CNc1cc(-c2ccccc2Cl)ncn1	-	0	-	-	-
Cc1c(C(=O)Nc2ccccc2)cn2c(nc3ccccc32)c1C#N	0	0	0	0	0
CCOc1ccccc1C(=O)Nc1ccc2nc(N(CC)CC)cc(C)c2c1	?	-	0	0	?
C/C(=N\Nc1ccc([N+](=O)[O-])cc1)c1ccc(-n2nncc2C)cc1	7.1µM	0	16µM[quencher]	?	0
CCCCC1=CC2=C(OC(C)=O)C(=O)C(C)(OC(=O)c3ccc(Cl)nc3)C(=O)C2=CO1 (stereo not drawn)	22µM	0	?	?	-
Cc1ccc(C(=O)Nc2nc(=O)n(C(=O)c3ccccc3Cl)s2)cc1	13µM	0	0	?	0
COc1cccc(-n2c(C)c3c(OC)cccc(=O)c3c2C)c1	25.1µM	0	0	?	0
Nc1nc(-c2ccccc2)c(N=Nc2cccnc2)s1	2.82µM	0	?	0	0
Cc1ccc2c(CC(=O)N3CCN(c4cccc(Cl)c4)CC3)coc2c1C	?	-	?	?	0
Cc1cc(C)nc(N/N=C/C2=C(N3CCOCC3)C(=C\c3ccc(Cl)cc3)/CC2)n1	11µM	0	0	0	0
CCC(CC)C(=O)Nc1ccc2nc(SCC(=O)N3CCOCC3)sc2c1	0	-	0	0	0
